# Source: PubChem BioAssay
# Only some compounds are listed: those with a hit (about 14% of all), similar ones and a draw of the others.
# FBPA Giardia inh: blocks Giardia fructose-bisphosphate aldolase activity | Potency, µM (series often up to 59.6 µM), inactives show at the top dose activity, negative = inhibition, actives largely listed as inhibitors | purified Giardia FBPA | A8B2U2 | 0.71% of 290,000 active; note: potency is the fitted concentration of half-maximal effect; nearly all actives have a fitted effect of over 55% in size
# Target sequence (A8B2U2 whole entry, looked up): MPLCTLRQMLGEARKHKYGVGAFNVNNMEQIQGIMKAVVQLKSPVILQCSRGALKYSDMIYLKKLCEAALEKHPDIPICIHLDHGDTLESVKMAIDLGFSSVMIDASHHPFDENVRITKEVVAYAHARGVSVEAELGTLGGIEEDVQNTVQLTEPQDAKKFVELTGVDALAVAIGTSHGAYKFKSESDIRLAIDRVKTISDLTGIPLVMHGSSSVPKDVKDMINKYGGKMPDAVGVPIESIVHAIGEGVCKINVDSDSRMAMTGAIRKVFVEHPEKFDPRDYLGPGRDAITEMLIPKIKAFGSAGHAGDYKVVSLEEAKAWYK
#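 Giardia FBPA (40 nM reagent) was preincubated 10 min at RT with compound (up to 57.5 uM final), then substrate plus GAPDH/TPI/NAD/arsenate coupling system with diaphorase/resazurin was added; resorufin fluorescence (525/598 nm) was read after 20 min.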
# Pf growth 48h: inhibits P. falciparum growth in the first generation, 48 h; Potency, µM (titrated, usually from 28.7 µM), without a hit: top-dose activity change, negative = inhibition, hits mostly inhibitors; 5.9% of 310,000 active; P. falciparum luciferase growth in erythrocytes, 48 h; note: potency is the fitted concentration of half-maximal effect
#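 Erythrocytes infected with P. falciparum carrying an integrated firefly luciferase reporter (2% hematocrit, 0.1% parasitemia final) were exposed to compounds in RPMI 1640 with 0.5% Albumax at 37 C, 5% CO2. Growth inhibition was scored as reduced luminescence.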
# Pf growth 96h: P. falciparum growth inhibition at 96 hours. P. falciparum luciferase reporter growth, 96 h. Potency, µM (highest dose often 28.7 µM), inactives show top-dose activity change, negative = inhibition, usual class: inhibitors. 6.9% of 320,000 active. AID 504834; note: potency is the fitted concentration of half-maximal effect
#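 Cell-based qHTS: luciferase-tagged P. falciparum in erythrocytes (2% hematocrit, 0.05% parasitemia final) incubated with compounds for 96 hours, 37 C, 5% CO2; luciferase detection reagent then added and luminescence measured.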
# HCMV antiviral: human cytomegalovirus inhibition | HFF cells, HCMV-luciferase reporter, 72 h; hits give low values | activity change, negative = inhibition, % at 57.5 µM | AID 1259415 | 4.5% of 410,000 active; in the data active = activity change below about -60%; inconclusive = no clear call, values can overlap the other calls; inactive = above about -39%
#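 After 16 h attachment at 37C, HFF cells received test compound and HCMV-luciferase (1 PFU/cell); reporter luminescence read 72 h later, data normalized against buffer-only and known inhibitor Salinomycin.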
# Sm TGR block: S. mansoni TGR enzyme inhibition; Q962Y6; purified TGR, DTNB reduction, TNB absorbance 405 nm; Potency, µM (highest dose often 114 µM), inactives show at the highest dose activity change, negative = inhibition, most hits filed as inhibitors; 3% of 360,000 active; AID 485364; note: potency is the fitted concentration of half-maximal effect; nearly all actives have a fitted effect of over 60% in size
#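 TGR 20 nM + NADPH 100 uM (dispensed conc.), cpd preinc 15 min RT; start with NADPH (500 uM addition) then DTNB (15 mM addition). Kinetic TNB absorbance, 405 nm filter. Four-parameter Hill fit across titration.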
# Active calls of the source: *; ? = inconclusive; . = no result shown; [ ] = another dose, or the depositor's remark. Unless noted, calls come from the whole dose curve; as a rule, active = well fitted curve in the direction sought with a large enough effect; inconclusive = small, poorly fitted or top-dose-only effect, or another doubt; inactive = no such curve, though single readings can be large; an effect the other way counts as inactive or inconclusive. % is set by controls: 0 for no effect and ±100 for the full control effect.
SMILES,FBPA Giardia inh,Pf growth 48h,Pf growth 96h,HCMV antiviral,Sm TGR block
CC(=O)Nc1ccc(N2C(=O)c3ccc(S(=O)(=O)c4ccc(C(=O)O)cc4)cc3C2=O)cc1,.,12µM*,0%,-21,-4%
O=C(/C=C/c1cn(CC(O)CN2CCCCCC2)c2ccccc12)c1ccc(Br)cc1 (centres undefined),.,.,.,-24,-28%
O=C(Nc1ccc(Cl)cc1)Nc1ccc2c(c1)N1CCN=C1S2,-5%,0.74µM*,2.1µM*,?,0%
CCOCCCNC(=O)c1ccc(-n2c(-c3ccccc3)cc3c2CCC(C)C3)cc1 (centres undefined),.,.,.,-93*,1%
CCC(C)(C)n1nnnc1C(c1ccc(O)c(OC)c1)N1CCN(c2nc3ccccc3s2)CC1 (centres undefined),1%,?,9%,8,0.71µM*
CCOC(=O)c1cc2c(C)n(-c3ccc(OCC)cc3)c(C)c2ccc1=O,-17%,?,4.1µM*,?,?
Cc1ccccc1Nc1c(-c2cccc(Cl)c2)nc2ncccn12,.,.,.,-21,7%
CC(C)c1ccc(CC(=O)N2CCC2(C)C(=O)NCC(C)(C)C)cc1 (centres undefined),.,.,.,-26,.
O=C(CC12CC3CC(CC(C3)C1)C2)NC(=S)N1CCCCC1,7%,-22%,9.3µM*,-21,-2%
CC1CCN(C(CNS(=O)(=O)c2ccccc2)c2ccccc2)CC1 (centres undefined),.,-18%,-22%,36,-4%
COC(=O)CN1C(=O)Nc2ccc(Br)cc2C1c1ccccc1 (centres undefined),1%,-23%,3.7µM*,47,-16%
CCCCc1nc(NCCNC(=O)c2ccccc2)c(C#N)c2c1CSC(C)(C)C2,-4%,.,2.3µM*,-104*,-25%
CCCCn1nc(C(=O)Nc2nc3c(s2)CCCC3)c2ccccc2c1=O,1%,?,6.6µM*,?,-11%
COc1ccc(C(=O)N/C(=C\c2cn(S(=O)(=O)N(C)C)c3ccccc23)C(=O)NCCN2CCOCC2)cc1OC,0%,-17%,10%,-29,-9%
Cc1cc(-c2nn(-c3ccccc3F)cc2CN2CCCC(CO)C2)c(C)s1 (centres undefined),-10%,22%,2.3µM*,-86*,-5%
CN(C)CCNc1oc(COc2ccc(Cl)cc2)nc1C#N,2%,-6%,315%,-21,28µM*
O=C(COc1ccc(S(=O)(=O)N2CCOCC2)cc1)Nc1ccc(Br)cc1,.,.,.,-26,.
Cc1ccc(Cn2c(=O)c3c(nc4n3CCCN4Cc3ccccc3)n(C)c2=O)cc1,-2%,-15%,-25%,-6,5%
CCC(=O)N1CCN=C1SCc1cccc(F)c1,.,-7%,?,-22,-15%
O=C1N/C(=N\N=C\c2ccccn2)SC1Cc1cccc(SC(F)F)c1 (centres undefined),6%,?,?,-99*,5%
O=C(OCC(=O)N1CCN(C(=O)c2ccco2)CC1)c1cc(S(=O)(=O)Nc2ccc(Cl)cc2)ccc1O,12%,0%,45%,2,45µM*
COc1cc(Cl)c(C)cc1NC(=O)CNC(C)c1ccccc1OC (centres undefined),0%,-12%,9.3µM*,4,-1%
Cc1sc(NC(=O)c2ccccc2)c(C(c2ccccn2)N2CCN(CCO)CC2)c1C (centres undefined),-1%,?,-50%,-62*,0%
COC(=O)C1=C(C)N(Cc2ccccc2)C(=NCCc2ccccn2)N[C@H]1c1cccc(F)c1,-24%,12µM*,8.3µM*,41,4%
Cc1cc(C)c(C(=O)NCCCN2CCOCC2)c(C)c1,-4%,8%,?,23,9%
SMILES,FBPA Giardia inh,Pf growth 48h,Pf growth 96h,HCMV antiviral,Sm TGR block
COC(=O)c1sc2nc(SCc3ccccc3C)n(N)c(=O)c2c1C,2%,-5%,?,-26,-7%
COc1ccc(-n2nc3c(N4CCCC(C(=O)NCc5ccccc5C)C4)nnc(C)c3c2C)cc1 (centres undefined),.,12µM*,2.1µM*,-99*,-20%
O=C(O)c1cccc(Cn2c(Cl)c(/C=N/Nc3ccccc3)sc2=O)c1,10%,?,?,.,3.5µM*
CCC(NC(=O)C1(C)CC1(Br)Br)c1ccc(C)cc1 (centres undefined),5%,-1%,101%,-72*,4%
CC1=Nc2cc(C(=O)NCCc3ccc(Cl)cc3)ccc2Sc2ccc(C)cc21,.,.,.,-65*,-2%
Cc1c(Cl)cccc1NC(=O)CSc1nc(=O)[nH]c2c1CCC2,.,.,.,-23,4%
O=C(Nc1ccc(OCCO)cc1)c1csc([C@@H]2O[C@H](CO)[C@H](O)[C@H](O)[C@H]2O)n1,.,.,.,0,.
O=C(NCc1ccncc1)/C(=N/O)c1ccccc1,6%,30%,10µM*,10,9%
CN(C)CCNc1ccc(CO)c2sc3ccc(O)cc3c(=O)c12,.,.,.,-97*,.
CCC(=O)N1CCC2(CC1)Oc1ccc(Cl)cc1C(=O)C21CC(c2ccccc2)=NO1 (centres undefined),-3%,?,?,7,-24%
COc1ccc(Oc2c(C=O)c3ccccc3n2C)cc1,4%,21%,-22%,-24,0%
COc1ccc(NC(=O)/C(=C\c2cccnc2)NC(=O)c2cccs2)cc1,2%,-8%,25%,-20,-4%
COc1cccc(C=C2SC(=S)NC2=O)c1,.,.,.,152,.
Clc1ccccc1OCCNc1nc(NCC2CC2)nc2ccsc12,.,.,.,0,.
CCCS(=O)(=O)c1c(S(=O)(=O)CCC)c2cc(CC)ccn2c1C(=O)c1ccc(OC)cc1,.,.,.,-30,0%
COc1ccccc1-n1c(SCC(=O)Nc2nnc(C)s2)nc2c(c1=O)SCC2,-1%,0%,12µM*,.,-4%
CN1C(=O)Cc2cc(S(=O)(=O)N3CCN(c4cccc(Cl)c4)CC3)ccc21,.,-4%,0%,-19,-4%
CC(C)Oc1ccc(/C(O)=C2/C(=O)C(=O)N(CCN3CCNCC3)C2c2ccc(C(C)C)cc2)cc1 (centres undefined),-4%,4%,22%,?,?
CS(=O)(=O)c1ccc2nc(NC(=O)CCNC(=O)c3ccc(Cl)cc3)sc2c1,.,-40%,4.1µM*,-22,-3%
COc1ccccc1NNC(=O)C(O)(c1ccccc1)c1ccccc1,-4%,2%,-1%,24,-22%
Clc1ccc(Cl)c(OCCCCN2CCNCC2)c1,-17%,?,-21%,83,-23%
CCc1cc(CNC(=O)C2CCC(=O)N(Cc3ccccc3F)C2)on1 (centres undefined),.,.,.,-17,.
CC(NC(=O)C(=O)Nc1c2c(nn1-c1ccc(F)cc1)CSC2)c1ccccc1 (centres undefined),.,.,.,-16,-1%
CN1CCCN(C(=O)CSc2nc3cccnc3n2C)CC1,.,.,.,8,.
COC(=O)c1cnn2c(C(F)(F)F)cc(-c3ccc(F)cc3)nc12,12%,0%,?,-18,-4%
